Source: PubChem BioAssay (National Center for Advancing Translational Sciences (NCATS))
HCMV antiviral: qHTS Assay for inhibitors of the human cytomegalovirus (HCMV); activity change, negative = inhibition, % at 57.5 µM; AID 1259415, 2018; HFF cells, HCMV-luciferase reporter, 72 h; active compounds read low; hit rate 4.5% among 410,000; in the data active = activity change below about -60%; inconclusive = no clear call, values can overlap the other calls; inactive = above about -39%
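After 16 h attachment at 37C, HFF cells received test compound and HCMV-luciferase (1 PFU/cell); reporter luminescence read 72 h later, data normalized against buffer-only and known inhibitor Salinomycin.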
Pf growth 96h: Primary qHTS for delayed death inhibitors of the malarial parasite plastid, 96 hour incubation | P. falciparum luciferase reporter growth, 96 h | Potency, µM (titrated, usually from 28.7 µM), without a hit: top-dose activity change, negative = inhibition, most hits filed as inhibitors | hit rate 6.9% among 320,000 | AID 504834, 2011; note: potency is the fitted concentration of half-maximal effect
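Infected RBCs, 2% Hct / 0.05% parasitemia final; luciferase-reporter P. falciparum; cpd 96 h, 37 C, 5% CO2; luciferase detection reagent; luminescence.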
HCV inhibitor: qHTS Assay for Inhibitors of Hepatitis C Virus (HCV). hit rate 3.4% among 340,000. Potency, µM (series often up to 41.8 µM), without a hit: at the highest dose activity change, negative = inhibition, most hits filed as inhibitors. Huh7.5.1 HCVcc-Cre infection, luciferase reporter, 44 h; note: potency is the fitted concentration of half-maximal effect
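Seed cells (1,000/well) for 4 h; treat with compound and infect with HCVcc-Cre, moi about 0.5. Incubate 44 h, then detect luciferase activity.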
Pf growth 48h: Primary qHTS for delayed death inhibitors of the malarial parasite plastid, 48 hour incubation; P. falciparum luciferase growth in erythrocytes, 48 h; Potency, µM (doses to about 28.7 µM), without a hit: top-dose activity change, negative = inhibition, hits mostly inhibitors; hit rate 5.9% among 310,000; AID 504832, 2011; note: potency is the fitted concentration of half-maximal effect
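Luciferase-expressing parasites in RBCs, 2% Hct / 0.1% parasitemia final; RPMI 1640 + 0.5% Albumax; 37 C, 5% CO2, one generation; luminescence read-out, lower signal = inhibition.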
An asterisk follows results filed as active; ? = inconclusive; · = no result shown; [ ] = remark or other dose. Sampled rows, rich in hits. Any-hit rate of the full collection: about 13%. Unless noted, calls come from the whole dose curve; as a rule, active = well fitted inhibition curve with a large enough effect; inconclusive = small, poorly fitted or top-dose-only effect, or another doubt; inactive = no such curve, though single readings can be large or run the other way. % is set by controls: 0 for no effect and ±100 for the full control effect.

SMILES	HCMV antiviral	Pf growth 96h	HCV inhibitor	Pf growth 48h
CSc1nnc(NC(=O)c2nc(S(=O)(=O)Cc3ccccc3)ncc2Cl)s1	-102*	-25%	13µM*	-7%
Cc1cc(C(F)(F)F)c2c(N)c(C(=O)Nc3c(Cl)cccc3Cl)sc2n1	-26	·	·	·
COc1ccc(NC2=C(c3ccc(C(F)(F)F)cc3)C(=O)c3ccccc32)cc1	11	·	·	·
CCCSc1ncc(Cl)c(C(=O)Nc2c(C(=O)c3ccc(C)cc3)oc3ccccc23)n1	-24	·	·	·
CCC(=O)N1CCc2cc(Br)cc(S(=O)(=O)C3(C(=O)OC)CC3)c21	7	?	0%	4.1µM*
CCOC(=O)c1ccccc1NC(=O)c1c(C)oc2ncnc(N3CCOCC3)c12	8	·	·	·
O=c1[nH]c2ccc(NCc3ccc(-c4ccc(F)cc4)o3)cc2[nH]1	-6	·	·	·
CC(=O)Nc1cc(C(=O)N2CCCC2)ccc1S(=O)(=O)c1ccc(C)cc1	-11	1.2µM*	12%	15%
Cc1ccc(C)c(NC(=S)NCCN2CCOCC2)c1	5	·	0%	·
CCC(=O)c1ccc(OCC(=O)Nc2ccc(N3CCOCC3)cc2N2CCOCC2)cc1	·	2.9µM*	-1%	?
CCOC(=O)c1ccc(N=C2SC(C(=O)Nc3ccccc3)CC(=O)N2C)cc1 (stereo not drawn)	7	·	·	·
CCC(=O)Nc1ccc(Cl)c(NC(=O)c2ccccc2OC)c1	-62*	18%	-7%	19%[5.75 µM]
CCCCc1ccc(N=N/C(C(=O)Nc2ccccc2OC)=C(/C)O)cc1	-28	0%	13%	11%
COc1ccc(C2C(C(=O)c3ccccc3)N3c4ccccc4C=CC3C2[N+](=O)[O-])cc1 (stereo not drawn)	15	9.3µM*	-25%	?
COc1ccc(CNCCc2ccccc2F)c(OC)c1C	36	-6%	?	10µM*
CC(C)CNc1cccc2c1S(=O)(=O)N[C@@H](Cc1ccccc1)CO2	-18	·	·	·
Cc1cc(C)n(-c2ccccc2[N+](=O)[O-])n1	-7	112%	0%	21%
O=C(COc1coc(CN2CCN(c3ccccc3)CC2)cc1=O)Nc1cccc(F)c1	-28	?	12%	5%
CCc1c2c(nc3ccc(OC(=O)N4CCC(N5CCCCC5)CC4)cc13)-c1cc3c(c(=O)n1C2)COC(=O)[C@]3(O)CC	-92*	-30%	-13%	-14%
Cc1nnc(N/N=C/c2ccccc2C(F)(F)F)n1N	2	83%	7%	6%
N=C1C(c2ccccc2)=C(O)CN1CCCO	-9	15µM*	27%	?
C/C(=N\Nc1nc(-c2ccccc2)cs1)c1cccs1	38	-15%	2.8µM*	55%
Cc1ccc(C(=O)N(Cc2ccc(N(C)C)cc2)CC2CCCO2)cc1 (stereo not drawn)	-3	·	·	·
COc1ccccc1CNC(=O)CSc1ccc(-c2sc(-c3ccccc3)nc2C)nn1	-10	·	·	·
COc1cccc(NC(=O)Cn2c(=O)n(CCCCC(=O)NCCc3ccccc3)c(=O)c3ccccc32)c1	-22	·	·	·
SMILES	HCMV antiviral	Pf growth 96h	HCV inhibitor	Pf growth 48h
Cc1cc(NC(=O)CSc2nc3c([nH]c4ccccc43)c(=O)n2-c2cccc(Cl)c2)no1	34	·	·	·
CCOCCc1nnc(NC(=O)C(=O)c2cc(C)n(-c3cccc(Cl)c3)c2C)s1	3	·	·	·
CCNc1nc(NCC)n2c(SCC(=O)Nc3ccc(F)cc3)nnc2n1	-20	?	2%	0%
Cc1cc(C)nc(N(C#N)Cc2ccc(Cl)cc2)n1	-62*	13µM*	5%	14%
COc1cc(-c2noc(-c3cccc(Cl)c3)n2)cc(OC)c1OC	-21	15µM*	18%	27%
CCC1CN(C(=O)Nc2cc(OC)cc(OC)c2)c2ccccc2S1 (stereo not drawn)	-1	·	·	·
COc1ccc(CNCCc2c[nH]c3ccccc23)c(OC)c1C	19	2.9µM*	?	?
O=C(CCl)Nc1ccccc1Sc1ccccc1	-11	9.3µM*	14%	·
COc1cc(C(=O)Nc2nnc(S(=O)(=O)N(C)c3ccccc3)s2)cc(OC)c1OC	34	·	·	·
COc1ccc(Cl)cc1NC(=O)c1cn(C2CCCC2)c(=O)c2c1c1ccccc1n2C	-15	·	·	·
N#Cc1ccc(-c2ccc(OCC(=O)NCC(=O)Nc3ccc(F)c(F)c3F)cc2)cc1	-60*	-2%	4%	5%
COc1ccc(Nc2nc3ccccc3c(=O)s2)c(OC)c1	-31	?	-7%	?
NC(=O)CCCn1c(C(=O)c2ccc(Cl)cc2)c2ccc(C(F)(F)F)cc2[n+]1[O-]	22	?	20%	?
CCC1CCC(C(=O)NC(CCSC)C(=O)NCCc2ccc(S(N)(=O)=O)cc2)CC1 (stereo not drawn)	-26	16%	-5%	19%
CCc1nc2nc(C)c(NS(=O)(=O)c3ccc(C(C)(C)C)cc3)c(=O)n2[nH]1	-1	·	·	·
Cc1ccc(NC2CCCN(C(=O)c3cccc4nccnc34)C2)cc1C (stereo not drawn)	15	62%	16%	-15%
COc1ccc2oc(C(=O)OCC(=O)N3CCN(S(=O)(=O)c4ccccc4)CC3)c(C)c2c1	-20	-6%	-15%	?
Cc1nn(Cc2ccccc2Cl)c(C)c1C(=O)N(C)CC(=O)Nc1cccc(F)c1	?	?	?	13µM*
Cc1ccsc1C(=O)N(c1nc2ccccc2s1)c1c(C)cccc1C	?	8.3µM*	?	12µM*
O=C(CC1(O)C(=O)N(C/C=C/c2ccccc2)c2ccccc21)c1ccccn1 (stereo not drawn)	-71*	21%	-10%	-13%
Cc1ccc(-c2nn3c(C)nnc3s2)cc1NC(=O)CSc1ccc(Cl)cc1	22	-21%	6%	-13%
CCOC(=O)N1CCN(Cc2nnc(-c3ccccc3C)o2)CC1	-14	0.74µM*	1%	19%
COc1ccc(CCN(C)C(=O)c2cc(-c3ccccc3)nc3ccccc23)cc1OC	10	7.4µM*	·	13µM*
COc1ccc(C(CNC(=O)C(CCSC)NC(=O)c2ccccc2Cl)N2CCCCC2)cc1 (stereo not drawn)	-32	?	2%	7.4µM*
CCO[C@H]1OC(C(=O)N2CCN(Cc3ccc4c(c3)OCO4)CC2)=C[C@@H](c2ccc(Br)cc2)[C@@H]1CCCO	2	5.2µM*	?	10µM*
COc1ccc(N2CCN(c3ccc(NC(=O)/C=C\C(=O)O)cc3)CC2)cc1	-10	?	-3%	3.3µM*
O=C(Nc1cccc(Cl)c1N1CCCC1)c1cc2ccccc2o1	59	1.3µM*	-4%	-2%
COCCn1c(-c2ccc(F)cc2)nc2oc3cc(OC)ccc3c(=O)c2c1=O	-24	-3%	4%	?
CCN(CC)CCCC(C)NC(=O)c1c(NC(=O)c2ccccc2)sc2c1CCCC2 (stereo not drawn)	-27	-23%	10µM*	?
